# “And” between values parts separate entries of the source, which are not always exact repeats. Equal values may be shown once. Inconclusive results are not listed. The source made the active and inactive calls. How the source made its calls: active means hit-call score of the fitted dose curve at least 0.9, where 1 is the maximum; inconclusive means response in the unintended direction; inactive means score below 0.9.
# Key:
# [1] = molecular target: human Ephrin type-A Receptor 1 (EphA1), EPHA1 (gene 2041) (UniProt P21709); experiment: NVS_ENZ_hEphA1: NovaScreen (NVS) Enzymatic Assay for human Ephrin type-A Receptor 1 (EphA1) (AID 2283158);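 further: activity is signal loss versus DMSO meaning EphA1 kinase inhibition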
# Chain of human Ephrin type-A Receptor 1 (EphA1), EPHA1 (gene 2041) (P21709 whole entry, looked up): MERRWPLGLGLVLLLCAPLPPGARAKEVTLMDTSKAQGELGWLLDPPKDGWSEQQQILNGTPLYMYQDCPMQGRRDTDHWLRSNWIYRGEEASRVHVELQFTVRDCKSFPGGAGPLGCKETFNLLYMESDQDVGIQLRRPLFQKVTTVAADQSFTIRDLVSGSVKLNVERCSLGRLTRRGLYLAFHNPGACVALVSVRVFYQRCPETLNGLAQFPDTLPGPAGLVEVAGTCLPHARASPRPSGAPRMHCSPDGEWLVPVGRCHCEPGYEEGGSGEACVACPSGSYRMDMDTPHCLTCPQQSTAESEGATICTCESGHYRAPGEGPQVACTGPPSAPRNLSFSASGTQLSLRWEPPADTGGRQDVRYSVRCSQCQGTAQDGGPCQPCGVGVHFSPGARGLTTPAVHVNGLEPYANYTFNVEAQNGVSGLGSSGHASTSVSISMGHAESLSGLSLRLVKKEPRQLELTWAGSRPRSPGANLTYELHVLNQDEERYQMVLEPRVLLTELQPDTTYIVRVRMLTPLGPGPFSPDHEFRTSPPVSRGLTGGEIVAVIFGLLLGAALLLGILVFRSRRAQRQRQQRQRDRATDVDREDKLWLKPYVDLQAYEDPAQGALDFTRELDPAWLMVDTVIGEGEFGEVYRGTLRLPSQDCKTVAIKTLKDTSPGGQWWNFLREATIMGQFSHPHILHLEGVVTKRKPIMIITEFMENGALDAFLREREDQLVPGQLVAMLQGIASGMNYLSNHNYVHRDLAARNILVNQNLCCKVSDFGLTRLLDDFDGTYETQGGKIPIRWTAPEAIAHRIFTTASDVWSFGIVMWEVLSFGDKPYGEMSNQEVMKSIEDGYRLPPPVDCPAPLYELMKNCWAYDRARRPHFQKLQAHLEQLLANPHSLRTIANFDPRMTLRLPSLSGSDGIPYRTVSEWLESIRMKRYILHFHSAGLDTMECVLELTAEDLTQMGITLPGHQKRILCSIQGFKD
# Outline: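 Chemicals first tested in duplicate at 25 uM against recombinant EphA1 with a fluorescent substrate; those passing threshold went to singleton dose-response topping at 50 uM. Activity read 1 h later as mobility-shift fluorescence, loss of signal relative to DMSO.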
# [2] = molecular target: human Matrix Metalloproteinase-9 (MMP9), MMP9 (gene 4318) (UniProt P14780); experiment: NVS_ENZ_hMMP9: NovaScreen (NVS) Enzymatic Assay for human Matrix Metalloproteinase-9 (MMP9) (AID 2283190);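 further: cell-free recombinant MMP9 protease activity read by fluorescent substrate signal; active means inhibition seen as loss of fluorescence signal versus DMSO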
# Chain of human Matrix Metalloproteinase-9 (MMP9), MMP9 (gene 4318) (P14780 whole entry, looked up): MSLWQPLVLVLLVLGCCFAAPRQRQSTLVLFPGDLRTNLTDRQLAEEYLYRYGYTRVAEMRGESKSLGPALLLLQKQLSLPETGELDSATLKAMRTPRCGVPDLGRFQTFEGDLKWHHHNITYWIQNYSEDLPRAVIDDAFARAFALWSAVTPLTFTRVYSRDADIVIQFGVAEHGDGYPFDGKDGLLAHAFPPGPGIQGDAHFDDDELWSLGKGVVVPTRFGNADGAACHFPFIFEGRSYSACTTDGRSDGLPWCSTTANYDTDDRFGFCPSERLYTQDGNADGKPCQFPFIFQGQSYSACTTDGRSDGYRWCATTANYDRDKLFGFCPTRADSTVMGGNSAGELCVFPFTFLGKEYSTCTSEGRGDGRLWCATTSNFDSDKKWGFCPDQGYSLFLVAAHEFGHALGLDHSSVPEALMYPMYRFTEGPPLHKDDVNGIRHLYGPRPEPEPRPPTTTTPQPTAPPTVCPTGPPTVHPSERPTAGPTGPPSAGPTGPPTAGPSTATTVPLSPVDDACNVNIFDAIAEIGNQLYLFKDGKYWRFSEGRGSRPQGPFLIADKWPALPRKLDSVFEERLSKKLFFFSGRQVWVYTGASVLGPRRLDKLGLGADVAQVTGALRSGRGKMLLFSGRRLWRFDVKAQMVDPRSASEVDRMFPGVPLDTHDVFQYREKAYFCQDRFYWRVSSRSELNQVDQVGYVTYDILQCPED
# Outline: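 Extracted enzyme, fluorescent substrate, 1 h post-dose read. Single conc 25 uM in duplicate, then concentration series for actives. Activity = signal loss relative to DMSO negative control.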
# [3] = molecular target: Histone deacetylase 3 (Homo sapiens) (UniProt O15379); experiment: NVS_ENZ_hHDAC3: NovaScreen (NVS) Enzymatic Assay for human Histone Deacetylase 3 (HDAC3) (AID 2283163)
# Outline: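 Cell-free enzyme format: loss of fluorescent product after mobility-shift separation, 1 h incubation, recombinant human HDAC3. Single 25 uM duplicate screen first, then concentration series to a 50 uM top for hits; DMSO as baseline.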
# [4] = molecular target: human Colony Stimulating Factor 1 Receptor (CSF1R), CSF1R (gene 1436) (UniProt P07333); experiment: NVS_ENZ_hCSF1R: NovaScreen (NVS) Enzymatic Assay for human Colony Stimulating Factor 1 Receptor (CSF1R) (AID 2283150)
# Outline: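 Compounds screened in duplicate at 25 uM, then concentration-response (top 50 uM) for those passing threshold such as 30% inhibition; recombinant CSF1R activity measured 1 h post-dosing via fluorescent substrate/product mobility-shift separation, loss of signal versus DMSO.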
# [5] = molecular target: human Dual Specificity Protein Phosphatase 3 (DUSP3), DUSP3 (gene 1845) (UniProt P51452); experiment: NVS_ENZ_hDUSP3: NovaScreen (NVS) Enzymatic Assay for human Dual Specificity Protein Phosphatase 3 (DUSP3) (AID 2283152);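 further: phosphatase activity of recombinant human DUSP3 on a fluorogenic substrate without cells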
# Chain of human Dual Specificity Protein Phosphatase 3 (DUSP3), DUSP3 (gene 1845) (P51452 whole entry, looked up): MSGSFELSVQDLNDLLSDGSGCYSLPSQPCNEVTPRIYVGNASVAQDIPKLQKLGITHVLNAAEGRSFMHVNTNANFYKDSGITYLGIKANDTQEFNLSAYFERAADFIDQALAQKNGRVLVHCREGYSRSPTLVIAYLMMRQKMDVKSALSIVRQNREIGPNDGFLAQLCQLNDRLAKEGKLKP
# Outline: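 Cell-free fluorescence-intensity enzyme activity assay with recombinant protein and substrate; loss of signal fitted relative to DMSO baseline. Primary screen in duplicate at 25 uM, actives then run in concentration series; measured 0 h after dosing.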
# [6] = molecular target: human FYN Proto-Oncogene, Src family Tyrosine Kinase (Fyn), FYN (gene 2534) (UniProt P06241); experiment: NVS_ENZ_hFyn: NovaScreen (NVS) Enzymatic Assay for human FYN Proto-Oncogene, Src family Tyrosine Kinase (Fyn) (AID 2283161)
# Chain of human FYN Proto-Oncogene, Src family Tyrosine Kinase (Fyn), FYN (gene 2534) (P06241 whole entry, looked up): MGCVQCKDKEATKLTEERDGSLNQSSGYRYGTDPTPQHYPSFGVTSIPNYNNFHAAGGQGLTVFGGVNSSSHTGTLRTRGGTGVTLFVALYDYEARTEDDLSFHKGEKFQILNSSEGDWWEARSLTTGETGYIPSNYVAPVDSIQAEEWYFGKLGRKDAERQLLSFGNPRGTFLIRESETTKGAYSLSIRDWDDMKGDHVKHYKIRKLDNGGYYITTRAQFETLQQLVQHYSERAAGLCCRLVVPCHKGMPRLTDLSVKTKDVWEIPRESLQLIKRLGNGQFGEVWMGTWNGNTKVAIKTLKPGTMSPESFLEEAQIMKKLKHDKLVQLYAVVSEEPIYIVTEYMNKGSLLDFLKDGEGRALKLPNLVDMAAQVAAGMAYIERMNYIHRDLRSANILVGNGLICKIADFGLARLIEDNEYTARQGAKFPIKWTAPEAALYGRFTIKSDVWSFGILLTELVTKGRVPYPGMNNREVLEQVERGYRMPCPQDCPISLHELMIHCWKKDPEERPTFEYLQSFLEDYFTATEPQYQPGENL
# Outline: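 Cell-free kinase activity read by fluorescence after mobility-shift separation of substrate and product, 1 h post-dose. Initial single concentration 25 uM in duplicate, then concentration-response follow-up; DMSO baseline.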
# [7] = molecular target: human Insulin Receptor (InsR), INSR (gene 3643) (UniProt P06213); experiment: NVS_ENZ_hInsR: NovaScreen (NVS) Enzymatic Assay for human Insulin Receptor (InsR) (AID 2283168)
# Outline: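 Cell-free enzyme assay read 1 h post-dose by fluorescence after substrate/product mobility-shift separation. Duplicate 25 uM primary screen, then singleton concentration-response up to 50 uM for compounds passing threshold; loss of signal vs DMSO.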
# [8] = molecular target: human Janus Kinase 2 (Jak2), JAK2 (gene 3717) (UniProt O60674); experiment: NVS_ENZ_hJak2: NovaScreen (NVS) Enzymatic Assay for human Janus Kinase 2 (Jak2) (AID 2283169)
# Outline: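 Single-point duplicate screen at 25 uM, with hits run in concentration series to a 50 uM top dose. Substrate-product separation by mobility shift with fluorescence detection, 1 h post-dosing; DMSO baseline.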
# [9] = molecular target: Mitogen-activated protein kinase 3 (Homo sapiens) (UniProt P27361); experiment: NVS_ENZ_hMAPK3: NovaScreen (NVS) Enzymatic Assay for human Mitogen-Activated Protein Kinase 3 (MAPK 3) (AID 2283177)
# Outline: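 Chemicals were first tested in duplicate at 25 uM, with hits re-run as concentration series (max 50 uM). Recombinant enzyme activity, measured 1 h post-dose in a cell-free format, was read by fluorescence/mobility shift relative to DMSO.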
# [10] = molecular target: Collagenase 3 (Homo sapiens) (UniProt P45452); experiment: NVS_ENZ_hMMP13: NovaScreen (NVS) Enzymatic Assay for human Matrix Metalloproteinase-13 (MMP13) (AID 2283182)
# Outline: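 Recombinant MMP13 cleaving fluorescent substrate, cell-free, measured 1 h after dosing. Primary duplicate screen at 25 uM; actives tested in concentration-response up to 50 uM; loss of signal relative to DMSO.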
# [11] = molecular target: human Matrix Metalloproteinase-7 (MMP7), MMP7 (gene 4316) (UniProt P09237); experiment: NVS_ENZ_hMMP7: NovaScreen (NVS) Enzymatic Assay for human Matrix Metalloproteinase-7 (MMP7) (AID 2283183)
# Chain of human Matrix Metalloproteinase-7 (MMP7), MMP7 (gene 4316) (P09237 whole entry, looked up): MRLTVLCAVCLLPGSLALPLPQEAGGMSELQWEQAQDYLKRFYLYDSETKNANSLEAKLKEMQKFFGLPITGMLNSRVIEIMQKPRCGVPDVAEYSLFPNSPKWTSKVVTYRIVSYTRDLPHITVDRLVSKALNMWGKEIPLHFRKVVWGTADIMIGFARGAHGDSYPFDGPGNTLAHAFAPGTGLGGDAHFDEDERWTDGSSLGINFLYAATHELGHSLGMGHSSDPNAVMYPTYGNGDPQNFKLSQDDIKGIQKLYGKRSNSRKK
# Outline: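 Compounds first tested at 25 uM in duplicate, then at up to 50 uM in concentration series if active. Protease activity measured by fluorescence intensity 1 h after dosing, with fitting relative to DMSO.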
# [12] = molecular target: human Matrix Metalloproteinase-2 (MMP2), MMP2 (gene 4313) (UniProt P08253); experiment: NVS_ENZ_hMMP2: NovaScreen (NVS) Enzymatic Assay for human Matrix Metalloproteinase-2 (MMP2) (AID 2283184)
# Outline: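 Compounds first screened in duplicate at a single 25 uM, with actives followed up in concentration series. Recombinant human MMP2 cleaves a fluorogenic substrate; fluorescence taken at 1 h, inhibition fitted relative to DMSO.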
# [13] = molecular target: human Mitogen- and Stress-activated Protein Kinase-1 (Msk1), RPS6KA5 (gene 9252) (UniProt O75582); experiment: NVS_ENZ_hMsk1: NovaScreen (NVS) Enzymatic Assay for human Mitogen- and Stress-activated Protein Kinase-1 (Msk1) (AID 2283187)
# Chain of human Mitogen- and Stress-activated Protein Kinase-1 (Msk1), RPS6KA5 (gene 9252) (O75582 whole entry, looked up): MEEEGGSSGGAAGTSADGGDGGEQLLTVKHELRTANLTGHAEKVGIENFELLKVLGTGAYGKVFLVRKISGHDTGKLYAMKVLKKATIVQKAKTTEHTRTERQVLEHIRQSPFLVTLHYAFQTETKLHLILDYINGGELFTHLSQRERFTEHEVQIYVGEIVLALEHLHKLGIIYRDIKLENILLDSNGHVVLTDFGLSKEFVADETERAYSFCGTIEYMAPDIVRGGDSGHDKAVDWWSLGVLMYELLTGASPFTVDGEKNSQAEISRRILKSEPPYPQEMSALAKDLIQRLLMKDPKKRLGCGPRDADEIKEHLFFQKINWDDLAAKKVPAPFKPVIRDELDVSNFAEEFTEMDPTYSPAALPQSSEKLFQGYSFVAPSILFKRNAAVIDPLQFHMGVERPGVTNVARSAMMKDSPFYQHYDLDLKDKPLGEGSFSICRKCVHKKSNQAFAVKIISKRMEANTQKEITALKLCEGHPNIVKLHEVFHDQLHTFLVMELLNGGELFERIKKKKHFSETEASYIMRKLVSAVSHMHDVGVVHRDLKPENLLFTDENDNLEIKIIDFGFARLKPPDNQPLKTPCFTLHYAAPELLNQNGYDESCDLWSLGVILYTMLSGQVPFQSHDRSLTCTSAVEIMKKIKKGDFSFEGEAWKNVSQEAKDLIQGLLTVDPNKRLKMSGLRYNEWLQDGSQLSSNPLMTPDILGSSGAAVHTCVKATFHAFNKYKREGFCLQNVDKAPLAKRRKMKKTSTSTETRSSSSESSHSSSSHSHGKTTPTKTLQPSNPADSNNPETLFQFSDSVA
# Outline: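 Chemicals first run in duplicate at 25 uM, with actives followed up in singleton concentration series to 50 uM maximum. Enzyme activity came from substrate/product mobility-shift separation with fluorescence detection after 1 h incubation of the recombinant protein.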
# [14] = molecular target: human Phosphodiesterase 4A1 (PDE4A1), PDE4A (gene 5141) (UniProt P27815); experiment: NVS_ENZ_hPDE4A1: NovaScreen (NVS) Enzymatic Assay for human Phosphodiesterase 4A1 (PDE4A1) (AID 2283191)
# Chain of human Phosphodiesterase 4A1 (PDE4A1), PDE4A (gene 5141) (P27815 whole entry, looked up): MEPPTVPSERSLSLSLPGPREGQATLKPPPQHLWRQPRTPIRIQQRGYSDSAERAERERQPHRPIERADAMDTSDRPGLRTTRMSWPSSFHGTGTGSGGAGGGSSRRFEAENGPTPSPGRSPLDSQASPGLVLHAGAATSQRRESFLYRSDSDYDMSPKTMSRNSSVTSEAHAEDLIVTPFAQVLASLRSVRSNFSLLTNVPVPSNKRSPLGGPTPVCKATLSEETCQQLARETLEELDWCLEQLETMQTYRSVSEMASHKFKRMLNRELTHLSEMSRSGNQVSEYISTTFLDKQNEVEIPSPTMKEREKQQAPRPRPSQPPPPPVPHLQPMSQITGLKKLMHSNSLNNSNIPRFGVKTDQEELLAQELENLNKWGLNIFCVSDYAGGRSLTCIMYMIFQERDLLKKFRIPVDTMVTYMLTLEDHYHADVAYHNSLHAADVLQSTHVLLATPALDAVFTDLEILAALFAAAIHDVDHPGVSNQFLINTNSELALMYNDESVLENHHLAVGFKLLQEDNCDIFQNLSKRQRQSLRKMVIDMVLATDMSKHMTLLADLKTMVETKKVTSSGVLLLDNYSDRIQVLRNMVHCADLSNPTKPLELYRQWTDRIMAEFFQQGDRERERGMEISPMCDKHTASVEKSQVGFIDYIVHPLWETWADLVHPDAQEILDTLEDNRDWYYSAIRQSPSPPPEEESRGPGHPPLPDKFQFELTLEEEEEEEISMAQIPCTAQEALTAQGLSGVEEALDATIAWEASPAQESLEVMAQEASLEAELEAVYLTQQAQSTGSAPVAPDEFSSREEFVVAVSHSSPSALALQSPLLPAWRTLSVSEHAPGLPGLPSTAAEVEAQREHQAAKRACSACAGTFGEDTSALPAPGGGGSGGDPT
# Outline: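 Fluorescent substrate turnover by recombinant PDE4A1 read after 1 h by mobility-shift separation. Primary duplicate screen at 25 uM; hits retested in concentration series with a 50 uM maximum, relative to DMSO.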
# [15] = molecular target: cAMP-dependent protein kinase catalytic subunit alpha (Homo sapiens) (UniProt P17612); experiment: NVS_ENZ_hPKA: NovaScreen (NVS) Enzymatic Assay for human Protein Kinase A (PKA) (AID 2283192)
# Outline: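 Cell-free kinase activity read by fluorescence after mobility-shift separation of substrate and product, 1 h post-dosing. Single-concentration duplicate screen (25 uM) preceded singleton concentration series (top 50 uM); loss of signal versus DMSO.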
# [16] = molecular target: human Phosphodiesterase 5 (PDE5), PDE5A (gene 8654) (UniProt O76074); experiment: NVS_ENZ_hPDE5: NovaScreen (NVS) Enzymatic Assay for human Phosphodiesterase 5 (PDE5) (AID 2283194)
# Outline: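 Screening began in duplicate at 25 uM, with actives taken into concentration-response. Enzyme activity of recombinant PDE5 toward its substrate was measured at 1 h by fluorescence mobility-shift detection, relative to DMSO controls.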
# [17] = molecular target: human Esterase Plasma (ES), BCHE (gene 590) (UniProt P06276); experiment: NVS_ENZ_hES: NovaScreen (NVS) Enzymatic Assay for human Esterase Plasma (ES) (AID 2283157)
# Chain of human Esterase Plasma (ES), BCHE (gene 590) (P06276 whole entry, looked up): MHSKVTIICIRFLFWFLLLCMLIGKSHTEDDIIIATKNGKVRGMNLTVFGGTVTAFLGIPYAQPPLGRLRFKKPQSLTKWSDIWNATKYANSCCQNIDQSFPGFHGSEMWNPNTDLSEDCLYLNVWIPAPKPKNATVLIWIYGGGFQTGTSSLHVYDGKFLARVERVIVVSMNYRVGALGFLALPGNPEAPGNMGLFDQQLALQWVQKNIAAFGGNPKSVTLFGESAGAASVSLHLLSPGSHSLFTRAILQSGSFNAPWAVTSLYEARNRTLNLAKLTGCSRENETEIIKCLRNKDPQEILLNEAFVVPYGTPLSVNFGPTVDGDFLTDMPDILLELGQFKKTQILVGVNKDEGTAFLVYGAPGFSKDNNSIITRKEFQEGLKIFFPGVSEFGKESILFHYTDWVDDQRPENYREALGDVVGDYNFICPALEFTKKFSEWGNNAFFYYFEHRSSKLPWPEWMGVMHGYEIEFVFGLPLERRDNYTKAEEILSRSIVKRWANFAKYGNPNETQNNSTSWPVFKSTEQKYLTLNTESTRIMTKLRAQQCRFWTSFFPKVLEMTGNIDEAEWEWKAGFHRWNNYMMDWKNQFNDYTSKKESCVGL
# Outline: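 Primary single-concentration screen at 25 uM in duplicate, then concentration-response to a 50 uM top dose. Human plasma esterase activity detected colorimetrically after 0.25 h incubation, with DMSO as baseline.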
# [18] = molecular target: human Elastase, ELANE (gene 1991) (UniProt P08246); experiment: NVS_ENZ_hElastase: NovaScreen (NVS) Enzymatic Assay for human Elastase (AID 2283153)
# Outline: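 Concentration-response to 50 uM max, run singly for chemicals passing a threshold (e.g., 30% inhibition) in a duplicate 25 uM single-point screen. Neutrophil-derived human elastase, absorbance read-out of enzyme activity at 1.5 h; DMSO baseline.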
# [19] = molecular target: human Matrix Metalloproteinase-3 (MMP3), MMP3 (gene 4314) (UniProt P08254); experiment: NVS_ENZ_hMMP3: NovaScreen (NVS) Enzymatic Assay for human Matrix Metalloproteinase-3 (MMP3) (AID 2283185)
# Outline: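 Fluorescent substrate turnover by recombinant MMP3 read after 1 h, signal loss scored against DMSO. Compounds first run in duplicate at 25 uM single dose, then actives confirmed by concentration series.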
# [20] = molecular target: Glycogen synthase kinase-3 beta (Homo sapiens) (UniProt P49841); experiment: NVS_ENZ_hGSK3b: NovaScreen (NVS) Enzymatic Assay for human Glycogen Synthase Kinase-3 beta (GSK3b) (AID 2283165)
# Outline: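 Recombinant enzyme with specific fluorescent substrate, 1 h, product separated by electrophoretic mobility shift. Primary duplicate screen at 25 uM; actives (e.g. 30% inhibition) followed in singleton concentration-response to 50 uM. Signal loss fitted versus DMSO.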
structure (smiles),measurement,setting,value
C=C(C)C(=O)OCCC[Si](OC)(OC)OC,AC50,[1],25 µM (active)
COC(=O)c1ccc(C(=O)OC)cc1,outcome,[2],inactive
C[C@]12CC[C@@H]3c4ccc(O)cc4CC[C@H]3[C@@H]1CC[C@@H]2O,outcome,[3],inactive
C=CC(=O)OCC(CO)(COC(=O)C=C)COC(=O)C=C,AC50,[2],10.5 µM (active)
CCC(CC)CO,outcome,[1],inactive
c1ccc(Sc2ccccc2)cc1,outcome,[1],inactive
OCCN1CCOCC1,AC50,[2],4.96 µM (active)
NC(=O)c1c(Cl)cccc1Cl,outcome,[1],inactive
CC(C)(O)CCc1ccccc1,outcome,[2],inactive
Nc1ccc(N)c([N+](=O)[O-])c1,outcome,[1],inactive
same,AC50,[2],4.96 µM (active) and 1.02 µM (active)
CC/C(=C(\c1ccccc1)c1ccc(OCCN(C)C)cc1)c1ccccc1,outcome,[4],inactive
same,outcome,[5],inactive
same,outcome,[1],inactive
same,AC50,[6],22.9 µM (active)
same,outcome,[7],inactive
same,AC50,[8],11.1 µM (active)
same,outcome,[9],inactive
same,AC50,[10],42.5 µM (active)
same,outcome,[11],inactive
same,outcome,[12],inactive
same,outcome,[13],inactive
same,outcome,[2],inactive
same,AC50,[14],27.9 µM (active)
same,outcome,[15],inactive
N#CCCNCCC#N,AC50,[1],21.8 µM (active)
CCCCOCCOCCO,outcome,[16],inactive
Cc1ccc(C(C)(C)O)cc1,AC50,[1],44.3 µM (active)
same,AC50,[2],4.24 µM (active)
NC(=O)NC(N)=O,AC50,[5],25 µM (active)
same,outcome,[1],inactive
O=C1OC2(c3ccc(O)cc3Oc3cc(O)ccc32)c2ccccc21,AC50,[5],23.6 µM (active)
same,outcome,[17],inactive
CC(CO)(CO)[N+](=O)[O-],outcome,[1],inactive
Cc1cc(N)n(-c2ccccc2)n1,outcome,[1],inactive
O=C(c1ccc(OCCN2CCCCC2)cc1)c1c(-c2ccc(O)cc2)sc2cc(O)ccc12,AC50,[5],12.6 µM (active)
same,AC50,[18],21 µM (active)
same,outcome,[17],inactive
same,outcome,[1],inactive
same,AC50,[6],35.6 µM (active)
same,AC50,[8],25 µM (active)
same,AC50,[10],17.4 µM (active)
same,outcome,[19],inactive
same,AC50,[13],22.1 µM (active)
same,outcome,[14],inactive
same,AC50,[15],16.7 µM (active)
same,AC50,[16],4.96 µM (active)
CC(=O)C1C(=O)C=C(C)OC1=O (centres undefined),AC50,[1],39.1 µM (active)
CCOC(=O)C(=O)OCC,outcome,[1],inactive
same,AC50,[2],4.5 µM (active)
C1COCO1,outcome,[1],inactive
CCCCCCCCCO,AC50,[2],10.6 µM (active)
CC1(C)CC(=O)CC(C)(C)N1,outcome,[1],inactive
N#CCCCC(C#N)CCC#N (centres undefined),outcome,[1],inactive
CCCCCCCC1CCCC1=O (centres undefined),outcome,[1],inactive
CCOC(=O)C=Cc1ccccc1,outcome,[1],inactive
CCCCCCCCOC(C)=O,AC50,[5],25 µM (active)
C=C(C)C(N)=O,outcome,[20],inactive
same,outcome,[16],inactive
CCCOC(=O)CC,AC50,[2],6.89 µM (active)
C=CCOCC(O)CO (centres undefined),AC50,[2],1.68 µM (active)
CC(C)OB(OC(C)C)OC(C)C,outcome,[1],inactive
CC/C=C\C#N,AC50,[5],40.4 µM (active)
same,outcome,[17],inactive

# — PubChem BioAssay (EPA / NIEHS)
